This is an account of results in ChEMBL document CHEMBL3433997, “St. Jude Leishmania screening dataset” (2016).

For orientation: inhibition means the change of the read-out against control, counted positive when it falls.

The assay deals with Glucose transporter (Leishmania mexicana) (UniProt O61059). In words: ST_JUDE_LEISH: Cytotoxicity at 2uM final concentration against transgenic Leishmania Mexicana promastigotes LmGT2 that are glucose transport deficient and complemented with the L. Mexicana glucose transporter 2. Activity is measured by DNA content using SYBR green in vitro. It is filed as functional.
`Oc1ccc2[nH]c(-c3cccc(F)c3)nc2c1CN1CCCC1`: the inhibition came out at 1.21%.

`CCCCNCc1ccc(-c2nc(CN(CCCN3CCN(C)CC3)C(=O)Nc3cccc(Cl)c3)cs2)cc1`: the inhibition turned out to be 5.61%.

As to `COc1cc2nc(N3CCC(CNC(=O)c4ccc(-c5ccc(C(=O)N(C)C)cc5)cc4)CC3)nc(N)c2cc1OC`, the inhibition is 1.75%.

As for `Cc1c(F)cc(C(=O)NC2CC2)cc1-c1ccc2c(cnn2S(=O)(=O)c2ccc(Cl)s2)c1`, the inhibition turned out to be 0.9%.

Take `N#Cc1c(N2CCCCCC2)nc(N)c2c(N)nc3c(c12)CC(=O)N3c1ccc(F)cc1`: the inhibition came out at 2.89%.

Take `Clc1cc(Br)ccc1-c1ccc(CNCC2CCNCC2)o1`: the inhibition was 1.69%.

Turning to `O=C(Nc1cccc(CN2CCCN(Cc3ncc[nH]3)CC2)c1)c1cc2ccccc2s1`, the inhibition amounted to 3.3%.

As for `Cc1cc(N2CCC(C)CC2)nc2cc(O)ccc12`, the inhibition is 0.89%.

Regarding `COc1ccc(CNC(=O)NC2CCN(c3ccnc(Nc4ccc(F)cc4)n3)C2)cc1` (stereo not given), the inhibition was 7.65%.

As to `Cc1noc(C)c1-c1ccc(C(=C2CCCCCC2)c2ccc(O)cc2)cc1`, the inhibition came out at 4.06%.

For `O=C1C(=Cc2cc(Cc3ccccc3)ccc2O)SC(=S)N1Cc1ccccc1`, the inhibition came to 8.43%.

On to `Cc1cccc(Cn2nc(-c3ccccc3)c(N3CCCCC3)cc2=O)c1`, for which the inhibition was -2.21%.

Regarding `FC(F)(F)c1ccc2[nH]c(-c3ccc(-c4cccc(CNCCN5CCNCC5)c4)cc3)nc2c1`, the inhibition is -1.87%.

On to `CS(=O)(=O)N1CC2(CCN(CCC(NC(=S)Nc3ccccc3)c3ccc(Cl)c(Cl)c3)CC2)c2ccccc21` (stereo not given), for which the inhibition was -0.39%.

On to `Cc1ccc(C(C(=O)Nc2ccc(N3CCNCC3)c(Cl)c2)c2ccccc2)cc1` (stereo not given), for which the inhibition is 1.72%.

For `O=C(Nc1ccc(N2CCN(Cc3c[nH]c4cc(F)ccc34)CC2)cc1)c1ccccc1-c1ccc(C(F)(F)F)cc1`, the inhibition came to 3.31%.

`COc1ccccc1CCNc1ncnc2c1[nH]c1ccc(F)cc12`: the inhibition stood at 10.1%.

For `Oc1c(C(Nc2ccccn2)c2ccco2)cc(Cl)c2cccnc12` (stereo not given), the inhibition was -1.1%.

As to `Cc1nc(SCC(=O)N2CCCC2=O)c2c(C)c(C)sc2n1`, the inhibition stood at 6.78%.

Turning to `O=C(/C=C/c1ccc(Cl)c(Cl)c1)NCCCCCN1CCC(CCNC(=O)C2(c3ccc(Cl)cc3)CC2)CC1`, the inhibition is 3.58%.

For `COc1ccc(CN2CCN(CC(=O)Nc3cc(Cl)ccc3-n3cncn3)CC2)cc1F`, the inhibition is -0.67%.

Take `CC(=O)CSC(C=Cc1ccc(N(C)C)cc1)=Nc1ccccc1`: the inhibition turned out to be 63.3%.

Regarding `CCCCCCOc1ccc(C(=O)NCCC2CCN(CCCCCNC(=O)C=Cc3ccc(Cl)c(Cl)c3)CC2)cc1`, the inhibition was -0.17%.

Consider `COc1cc2nc(NCCn3nc(C)cc3C)nc(NCCc3ccccc3)c2cc1OC`, for which the inhibition is 1.08%.

On to `COc1ccc(CNC(=O)c2cnc3c(O)cccc3c2Nc2cccc(NC(=O)c3ccc(F)cc3)c2)cc1`, for which the inhibition came out at 75.3%.

As for `CCOC(=O)c1ccc(OCc2ccc(-c3ccccc3)cc2)cc1`, the inhibition turned out to be 0.75%.

On to `COc1ccccc1N(C)CCNc1cc(C)nc(Nc2ccccc2)n1`, for which the inhibition is 5.05%.

On to `Cc1nc(-c2nc(N3CCC(O)CC3)ncc2-c2ccsc2)sc1C`, for which the inhibition worked out at 0.38%.

For `CC(C)(C)CC(C)(C)c1ccc(O)c(CNC2CCCCC2)c1`, the inhibition was -0.74%.

Regarding `COc1ccc(O)c(Cc2cnc3nc(N)[nH]c(=O)c3c2C)c1`, the inhibition was 4.01%.

For `O=C(CC(=O)Nc1cc(Cl)cc(Cl)c1)Nc1cc(Cl)cc(Cl)c1`, the inhibition is 0.68%.

For `CC(C)[C@H](NC(=O)c1c(F)cccc1F)C(=O)Nc1ccc(Cc2nc3ccccc3s2)cc1`, the inhibition is 4.17%.

For the molecule `COc1ccc2c(c1)OC(C)(C)CC2=NOS(=O)(=O)c1ccc(C)cc1`, the inhibition was determined as 2%.

For `CCCOc1ccc(C(=O)Nc2nonc2-c2ccc(OC)c(OC)c2)cc1`, the inhibition is 5.89%.

With `CCc1ccccc1N1CCN(CCCC(=O)c2ccc(NC(=O)c3cc(Cl)cc(Cl)c3)cc2)CC1`, the inhibition is 3.44%.

Regarding `N=C(N)NC(=O)Nc1ccc(Cl)c(Cl)c1`, the inhibition is -1.06%.

In the case of `O=C(CCCCCNC(=O)c1ccc(O)c(-c2ccc(Cl)c(Cl)c2)c1)NCCN1CCCCC1`, the inhibition was found to be 3.45%.

On to `CCCCCCCc1c2c(C)c(C(=O)OCC)nc-2cc2n1CC(C)=C2C`, for which the inhibition is 3.09%.

On to `CC1CN(Cc2ccccc2)CCN1c1ccc(NC(=O)c2cccs2)cc1` (stereo not given), for which the inhibition turned out to be 10.8%.

For `COc1ccc2nccc([C@@H](O)CN3CCC(NCc4nc5c(C#N)cccc5[nH]4)CC3)c2c1`, the inhibition was 3.84%.
